NS1 inh: qHTS Assay for Inhibitors of Influenza NS1 Protein Function | AID 2326, 2010 | 270,000 tested, 0.4% active | Potency, µM (top dose mostly 46.1 µM), for the others: top-dose activity, positive = more growth; calls by dose curve; further: potency means the concentration at half of the fitted maximal effect; actives are rising curves; nearly all actives have a fitted effect of over 50% in size
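A cell-based growth assay was used: compounds that relieve NS1-induced slow growth of budding yeast raise OD600. Assay medium was yeast nitrogen base with ammonium sulphate and -URA supplement, pH 6.0, with 2% galactose.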
FBPA Giardia inh: qHTS Assay for Inhibitors of Fructose-1,6-bisphosphate Aldolase from Giardia Lamblia; A8B2U2; purified Giardia FBPA; Potency, µM (highest dose often 59.6 µM), without a hit: at the highest dose activity, negative = inhibition, most hits filed as inhibitors; 290,000 tested, 0.71% active; AID 2451, 2010; further: potency means the concentration at half of the fitted maximal effect; on the % scale 0 is the no-effect control and ±100 the full control effect; nearly all actives have a fitted effect of over 55% in size
Target sequence (A8B2U2 whole entry, looked up): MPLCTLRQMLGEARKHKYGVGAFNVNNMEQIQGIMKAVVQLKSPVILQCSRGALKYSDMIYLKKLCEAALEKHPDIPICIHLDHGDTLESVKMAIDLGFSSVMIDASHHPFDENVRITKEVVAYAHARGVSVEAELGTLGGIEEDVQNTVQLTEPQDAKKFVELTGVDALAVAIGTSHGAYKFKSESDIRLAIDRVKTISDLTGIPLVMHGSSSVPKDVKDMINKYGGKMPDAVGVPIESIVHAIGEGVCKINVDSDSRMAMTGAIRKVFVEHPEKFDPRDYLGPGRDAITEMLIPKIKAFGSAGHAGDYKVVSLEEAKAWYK
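40 nM FBPA preincubated 10 min at RT with compound (up to 57.5 uM final), then substrate plus GAPDH/TPI/NAD/arsenate coupling and diaphorase/resazurin added. Fluorescence read after 20 min at RT, 525/598 nm.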
Pf growth 48h: Primary qHTS for delayed death inhibitors of the malarial parasite plastid, 48 hour incubation. P. falciparum luciferase growth in erythrocytes, 48 h. Potency, µM (doses to about 28.7 µM), without a hit: top-dose activity change, negative = inhibition, actives largely listed as inhibitors. 310,000 tested, 5.9% active; further: potency means the concentration at half of the fitted maximal effect; on the % scale 0 is the no-effect control and ±100 the full control effect
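Here the parasites carry a stable luciferase gene and grow inside erythrocytes in Albumax-based RPMI medium with compound for one erythrocytic cycle. Activity is scored as loss of luminescent signal.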
CHX counter: Cycloheximide Counterscreen for Small Molecule Inhibitors of Shiga Toxin; max response, %; 300,000 tested, 12% active; cell reporter, cycloheximide protein synthesis inhibition counterscreen; in the data active means max response mostly above about 13%, no sharp cut-off; inactive means mostly below about 14%; further: read at 38.3 µM for the half of the compounds with a filed dose; 0% is about no effect
Pf growth 96h: Primary qHTS for delayed death inhibitors of the malarial parasite plastid, 96 hour incubation. P. falciparum luciferase reporter growth, 96 h. Potency, µM (top dose mostly 28.7 µM), for inactives: at the top dose activity change, negative = inhibition, hits mostly inhibitors. 320,000 tested, 6.9% active. AID 504834, 2011; further: potency means the concentration at half of the fitted maximal effect; on the % scale 0 is the no-effect control and ±100 the full control effect
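Delayed-death screen, second-generation endpoint: infected erythrocytes, 2% hematocrit, 0.05% parasitemia final; 96 hours at 37 C, 5% CO2; luciferase detection reagent; luminescence decrease equals reduced growth.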
Shiga toxin inh: A qHTS for Small Molecule Inhibitors of Shiga Toxin. AID 2315, 2010. inhibition, % at 38.7 µM. 290,000 tested, 9.2% active. Vero cells, Shiga toxin protein synthesis inhibition reporter; in the data active means inhibition mostly above about 28%, no sharp cut-off; inactive means mostly below about 43%; further: 0% is about no effect
* hit, by the source's call; i = inactive; ? = inconclusive; · = not tested or not shown; + = active, no number; [ ] = remark or other dose. Shown are actives, neighbours in structure and some others; about 21% of the full set was active somewhere. Unless noted, the call rests on the fitted dose curve; in most records, active means well fitted curve in the direction sought with a large enough effect; inconclusive means small, poorly fitted or top-dose-only effect, or another doubt; inactive means no such curve, though single readings can be large; an effect the other way counts as inactive or inconclusive.

SMILES	NS1 inh	FBPA Giardia inh	Pf growth 48h	CHX counter	Pf growth 96h	Shiga toxin inh
O=C(C[n+]1ccccn1)c1ccccc1	?	-17%	10%	15*	?	40*
CCOc1ccc(N2C(=O)CC(N(CCc3ccc(S(N)(=O)=O)cc3)C(C)=O)C2=O)cc1 (centres undefined)	-5%	0%	3.7µM*	-2	8%	-2
Cc1nn2c(COc3ccc(NC(=O)c4ccccc4Cl)cc3)nnc2c2ccccc12	?	1%	12µM*	10	4.1µM*	22
COc1ccc(SC[C@H](CC(C)C)N2CCN(CCc3ccccc3)CCC2=O)cc1	-10%	-6%	?	13*	?	44*
Cc1ccc(S(=O)(=O)N2CCC(=O)N(C(COCc3cccc(C)c3)Cc3ccccc3)CC2)cc1 (centres undefined)	6%	-7%	?	-1	9.3µM*	33
Cc1onc(-c2ccccc2)c1C(=O)OCC(=O)Nc1cccc(Cl)c1	·	·	12µM*	·	?	·
CCc1ccc(OCCCOc2ccc(C=O)cc2)cc1	-80%	1%	·	19*	-27%	78
CCN(CC)c1ccc(/C=N/NC(=O)c2cccc(N3CCCC3=O)c2)cc1	0%	-8%	?	23*	28%	42*
O=[N+]([O-])c1ccc(/C=N/Nc2nc(NCc3ccccc3)nc(N3CCOCC3)n2)cc1	·	0%	13µM*	7	16%	-8
CCCCOc1ccc(CCC(=O)N/N=C/c2ccco2)cc1	-4%	-6%	?	12*	-22%	11
CSc1nsc(SC)c1NC(=O)OCCc1ccccn1	5%	-11%	7%	3	·	23
Cc1cccc(OCC(=O)N(C)c2c(N)n(Cc3ccccc3)c(=O)[nH]c2=O)c1C	·	·	8%	·	-8%	·
Oc1cccc(/C=N/Nc2cc(N3CCCC3)nc(N3CCCC3)n2)c1	1%	?	2.9µM*	14	?	4
Fc1ccc(-c2cc(C(F)(F)C(F)F)[nH]n2)cc1	0%	-3%	37%	27*	-6%	65*
CSc1nc(NCCCO)c2c3c(sc2n1)CN(C)CC3	-2%	-20%	?	0	5.2µM*	-2
COc1cc(C2c3c(c(C)c(C)oc3=O)Oc3c(C)c(C)oc(=O)c32)ccc1OS(=O)(=O)c1ccc(C)cc1	·	·	5.9µM*	·	4.7µM*	·
CCN(CC)CCCNC(=S)N(Cc1cccnc1)Cc1cc2cccc(C)c2[nH]c1=O	3%	1%	?	-2	?	13
CN(C(=S)NC(=O)c1ccc(F)cc1)C1CCCCC1	-11%	·	?	19*	?	29
Cn1c(SCC(=O)NC2(C#N)CCCCC2)nnc1-c1cccnc1	11%	0%	-20%	4	-16%	-14
CCN(Cc1ccccc1)C(=O)/C=C/c1ccccc1[N+](=O)[O-]	-2%	-14%	-12%	-3	6%	14
COc1cccc(NC(=O)[C@@H]2CCCN2C(=O)[C@@H]2Cc3ccccc3CN2C(=O)OC(C)(C)C)c1	5%	·	?	20*	?	52
CCCNc1c(NC(=O)C2CCC(C)CC2)c(=O)oc2ccccc12 (centres undefined)	0%	·	-10%	-2	?	-1
CCOC(=O)c1ccc(S(=O)(=O)N2CCN(CC(O)COc3cccc(C(C)=O)c3)CC2)cc1 (centres undefined)	-7%	-26%	13%[0.00184 µM]	-4	3%	3
CN(CCC(=O)Nc1ccc(Cl)cc1)Cc1ccccc1	8%	-25%	2%	-2	-13%	·
CC#CCN1c2ccccc2[C@]23C[C@@H](C(=O)OC)N(S(=O)(=O)c4ccc(C(F)(F)F)cc4)C2=NC(C(=O)OC)=C(C(=O)OC)[C@H]13	·	0%[12.9 µM]	·	·	·	·
